The source of these data is PubChem BioAssay.

The term inhibition denotes the relative decrease from the control value, in per cent.

Unmarked numbers belong to inactive results. No rule for the calls is given here.

The target of this test is L-lactate dehydrogenase (Plasmodium falciparum (isolate CDC / Honduras)) (UniProt Q27743). Kind of test: PfLDH activity inhibition – cell lysate, 3D7 strain, counter-screen for P. falciparum growth inhibition project (AID 2304).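 Also: 0% = vehicle and 100% = reference inhibitor.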 As to conditions: P. falciparum 3D7 crude extract, LDH APAD/NBT absorbance; at 2 µM; hits give high values. On the technique in general: A counterscreen serves to expose hits that act by an unwanted route or on another target.
Sequence of L-lactate dehydrogenase (Plasmodium falciparum (isolate CDC / Honduras)) (Q27743 whole entry, looked up): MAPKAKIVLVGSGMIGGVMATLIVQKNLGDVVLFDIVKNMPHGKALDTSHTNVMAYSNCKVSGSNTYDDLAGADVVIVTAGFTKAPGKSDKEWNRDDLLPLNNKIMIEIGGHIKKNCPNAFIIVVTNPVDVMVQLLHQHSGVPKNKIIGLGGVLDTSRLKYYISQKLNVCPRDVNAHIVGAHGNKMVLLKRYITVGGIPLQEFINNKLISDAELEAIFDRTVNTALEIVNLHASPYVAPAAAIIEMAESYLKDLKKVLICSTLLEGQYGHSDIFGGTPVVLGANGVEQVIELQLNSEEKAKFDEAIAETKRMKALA
As for `CC(C)Nc1nc(NCCc2cnc[nH]2)nc(Nc2ccc(Oc3ccccc3)cc2)n1`, the inhibition was 1%.
On to `CN(C)CCCNCc1ccc(-c2ccc(F)c(Cl)c2)o1`, for which the inhibition is -7%.
With `COc1ccccc1Cc1nc2ccccc2nc1SCC(=O)Nc1cccc(C(F)(F)F)c1`, the inhibition is 0%.
With `CN1CCC(N2CCN(Cc3ccc(-c4ccc(-c5nc6ccccc6[nH]5)s4)cc3)CC2)CC1`, the inhibition is -3%.
Next, `Cn1cnc2c(Nc3ccncc3)nc(-c3ccc(OC(F)(F)F)cc3)nc21`: -1%.
The figure for `CCc1cn2c3c(cc(C(=O)N[C@@H](Cc4ccccc4)[C@H](O)CNCC(C)C)cc13)N(C)S(=O)(=O)CC2` is -6%; for `O=C(/C=C/c1cccc(Cl)c1)Nc1ccc2nc(CN3CCCC3)ccc2c1` it is 4%.
As to `O=C(C=Cc1ccc(Cl)c(Cl)c1)NCCCCCN1CCCC(CCCNC(=O)c2sc3ccccc3c2Cl)C1` (centres undefined), the inhibition is -3%.
Next, `CC(=O)NCCNc1nccc(N2CCc3ncnc(Nc4ccc(OCc5cccc(F)c5)c(Cl)c4)c3C2)n1`: 5%; `Cc1c(-c2cccc(CNCCc3ccc(Cl)cc3)c2)cnc(N)c1C`: -5%.
Next, `CCCCn1c(Sc2ccc(C#N)c([N+](=O)[O-])c2)nnc1-c1cc(OC)cc(OC)c1`: 2%; `Cc1cc(N2CCN(CC3CCCCC3)CC2)nc(Nc2ccc(Br)cc2)n1`: -6%; `O=c1[nH]c(NCCCNCc2cc3c(Cl)cc(Cl)cc3[nH]2)nc2ccsc12`: 0%.
On to `Cc1cccc2[nH]c(-c3ccc(-c4cccc(NC(=O)c5ccncc5)c4)cc3)nc12`, for which the inhibition was -7%.
